Data on 17 molecules can be found in PubChem BioAssay.

For one assay, the target named is Albumin (Bos taurus) (UniProt P02769). The assay is described as follows: bovine serum albumin binders on microarray, profiling panel, artefact control for SMM control protein annotation, biochemical, small-molecule microarray, Alexa647 label, 635/667 nm fluorescence (AID 1118).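 Also: score merges 667 nm emission intensity and signal-to-noise per printed compound spot.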 Particulars: BSA-A647 binding, fluorescence 635 nm, higher = more signal.
Chain of Albumin (Bos taurus) (P02769 whole entry, looked up): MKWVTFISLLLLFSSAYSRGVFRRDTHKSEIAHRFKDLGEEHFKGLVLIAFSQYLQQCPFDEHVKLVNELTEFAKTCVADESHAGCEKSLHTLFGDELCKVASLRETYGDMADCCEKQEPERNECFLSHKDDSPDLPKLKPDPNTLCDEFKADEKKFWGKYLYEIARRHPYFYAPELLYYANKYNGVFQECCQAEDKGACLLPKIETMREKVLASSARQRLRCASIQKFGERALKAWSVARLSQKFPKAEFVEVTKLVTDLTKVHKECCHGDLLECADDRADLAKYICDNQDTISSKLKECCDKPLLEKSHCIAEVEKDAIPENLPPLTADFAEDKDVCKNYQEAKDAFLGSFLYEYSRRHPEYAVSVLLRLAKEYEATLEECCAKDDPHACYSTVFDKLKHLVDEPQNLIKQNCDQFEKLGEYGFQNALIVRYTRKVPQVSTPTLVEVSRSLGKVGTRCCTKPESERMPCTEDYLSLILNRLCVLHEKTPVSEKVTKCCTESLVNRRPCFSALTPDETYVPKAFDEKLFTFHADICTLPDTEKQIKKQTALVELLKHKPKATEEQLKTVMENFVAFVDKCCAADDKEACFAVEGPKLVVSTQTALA
Assay [1] is described as follows: small-molecule microarray binders of probe aXIP, primary screen, biochemical, NeuroSMM set, 635/667 nm fluorescence (AID 1119).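 Also: probe is the protein aXip251-270 applied at 1 µg/mL to compound-printed slides; binding of probe to printed compounds measured as 667 nm fluorescence plus signal to noise.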 Conditions: higher = more signal, called active from +8 up or from −8 down.
Assay [2] is described as follows: small-molecule binders of probe aNOTCH3, primary screen, biochemical, small-molecule microarray, 635/667 nm fluorescence (AID 1120).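 Also: probe is a biotin-tagged antibody raised against NOTCH3 rather than NOTCH3 protein; score merges spot fluorescence near 667 nm with spot signal to noise.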 Particulars: higher = more signal.
Assay [3] in a line: small-molecule binders of probe aNOTCH2, primary screen, biochemical, small-molecule microarray, 635/667 nm fluorescence (AID 1121).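 Also: score merges feature fluorescence read at 667 nm with its signal to noise.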 Particulars: higher = more signal.
In assay [4] the target is Carbonic anhydrase 2 (Homo sapiens) (UniProt P00918). The assay is described as follows: CAII small-molecule binders, profiling panel, biochemical, small-molecule microarray, Alexa647-labelled CAII (AID 1122). Conditions: CAII-A647 binding fluorescence, higher = more signal.
Assay [5] is described as follows: COS7 lysate on small-molecule microarray, probe aHis, 635 nm (AID 1123).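 Also: z-score combines 667nm fluorescence intensity with signal-to-noise per printed compound spot.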 Particulars: COS7 cell lysate, fluorescence, higher = more signal.
Assay [6] in a line: compound binding in COS7 lysate, probe aLAP1, primary screen, cell lysate, small-molecule microarray (AID 1124).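 Also: lysate comes from COS7 cells expressing LAP1 and is applied at 0.3 µg/mL; score merges spot fluorescence near 667 nm with signal-to-noise over triplicate slides.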 Particulars: probe aLAP1, fluorescence, higher = more signal.
A further assay deals with Sam68 (KHDRBS1). The assay is described as follows: Sam68 small-molecule binders, primary screen, biochemical, small-molecule microarray, 635 nm fluorescence (AID 1125).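 Also: score merges 667 nm channel intensity with signal to noise over triplicate slides.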 Conditions: small-molecule microarray binding, higher = more signal.
The test system of assay [7] is Chordin-like protein 2 (CHRDL2). The assay is described as follows: CHRDL2 small-molecule binders, primary screen, biochemical, small-molecule microarray, 635 nm fluorescence (AID 1126).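 Also: printed compound slides probed with Chrdl2 protein at 4 µg/mL for 1 h at 4 C; score merges 667 nm emission intensity with signal to noise over three replicate slides.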 Conditions: small-molecule microarray binding, fluorescence 635 nm; higher = more signal.
The target in assay [8] is Concanavalin-A (Canavalia ensiformis) (UniProt P02866). Description: ConA small-molecule binders, primary screen, artefact control for SMM control protein annotation, biochemical, small-molecule microarray, Alexa647 label, 635 nm (AID 1127).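 Also: z combines 667 nm emission intensity with signal-to-noise across three replicate slides.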 Conditions: ConA-A647 binding fluorescence, higher = more signal.
Chain of Concanavalin-A (Canavalia ensiformis) (P02866 whole entry, looked up): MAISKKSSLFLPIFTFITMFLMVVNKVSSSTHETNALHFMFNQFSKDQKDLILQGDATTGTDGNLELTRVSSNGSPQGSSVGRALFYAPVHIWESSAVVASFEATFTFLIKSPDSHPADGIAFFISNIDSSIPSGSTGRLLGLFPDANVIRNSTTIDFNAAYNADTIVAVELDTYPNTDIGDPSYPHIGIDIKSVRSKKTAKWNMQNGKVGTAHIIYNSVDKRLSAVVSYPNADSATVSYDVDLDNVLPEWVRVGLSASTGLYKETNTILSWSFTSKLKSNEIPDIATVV

Activity calls are given as the source filed them.

Take `CN(C)CCCCNC(=O)[C@@H]1C[C@@H]2C(=O)N[C@@H](CCCCN)C(=O)N2[C@@H]1c1cccc(OCCO)c1`: the composite z-score with Albumin (Bos taurus) is -0.564; in [2] it was -0.0918; in assay [3] it was 0.0072; in assay [4] it was 0.42; in assay [5] it was 2.85; in assay [6], 0.429. Further, the composite z-score was -0.266 in the assay with Sam68 (KHDRBS1), -0.0061 in assay [7] and 0.344 in assay [8]. Moreover, in assay [1], the composite Z-score was 0.703 (inactive).

`O=C(NCC(F)(F)F)[C@@H]1c2ccccc2C(=O)N(Cc2ccccc2)[C@H]1c1ccc(CO)cc1`: the composite z-score with Albumin (Bos taurus) was -1.27; in assay [2], -0.354; in [3] it was -0.0586; in assay [4], 0.723; in [5], 1.08; in assay [6] it was 0.345. For the same molecule, the composite z-score in the assay on Sam68 (KHDRBS1) is -0.141; in assay [7], -1.57; in assay [8], -0.331. In assay [1], the composite Z-score was 0.111 (inactive).

Take `O=C1C2C=CC(C(O)c3ccc(Br)cc3)N(n3cnnc3)C2C(=O)N1Cc1ccccc1` (stereo not given): the composite z-score is 0.807 with Albumin (Bos taurus); -0.0443 in [2]; -0.0004 in assay [3]; 0.259 in assay [4]; 1.57 in assay [5]; 0.448 in assay [6]. Also, the composite z-score in the assay on Sam68 (KHDRBS1) was 1.29; in assay [7], -0.064; in assay [8], 1.07. In assay [1], the composite Z-score is -1.02 (inactive).

For `[N-]=[N+]=Nc1ccccc1[C@H]1OC(c2ccc(OCCCO)cc2)=N[C@@]1(CCS(=O)(=O)c1ccccc1)C(=O)N1CCOCC1`, the composite z-score with Albumin (Bos taurus) came to 1.08; in assay [2], 0.586; in assay [3] it was 0.358; in assay [4], 0.522; in assay [5], 2.65; in [6], 0.603. Moreover, the composite z-score was 1.3 in the assay on Sam68 (KHDRBS1), -0.409 in [7] and 1.22 in [8]. In addition, the composite Z-score in assay [1] is 1.23 (inactive).

As to `COC(=O)[C@@]1(Cc2ccccc2)[C@H]2c3cc(C(=O)N(C)C)n(Cc4ccccc4)c3C[C@H]2CN1C(=O)c1ccccc1`, the composite z-score was 0.75 with Albumin (Bos taurus); 0.184 in [2]; -0.0895 in assay [3]; 0.749 in assay [4]; 1.41 in assay [5]; -0.469 in assay [6]. In addition, the composite z-score in the assay with Sam68 (KHDRBS1) is -0.0506; in assay [7], -0.539; in assay [8] it was 0.919. For the same molecule, the composite Z-score in assay [1] was 0.047 (inactive).

Take `C#C[C@H]1Oc2ccccc2S(=O)(=O)N2CCC[C@@H]12`: the composite z-score in the assay with Albumin (Bos taurus) is -1.3; in [2], 0.0026; in assay [3], -0.0548; in assay [4], -0.156; in assay [5], -0.117; in assay [6] it was 0.0504. Besides, the values for the composite z-score (with Sam68 (KHDRBS1); in assay [7]; in assay [8]) were -0.399, 0.839 and -1.55, respectively. In addition, in [1], the composite Z-score was -0.0662 (inactive).

Regarding `[N-]=[N+]=Nc1ccccc1[C@@H]1OC(c2ccc(OCCCO)cc2)=N[C@]1(CCS(=O)(=O)c1ccccc1)C(=O)N1CCCCC1`, the composite z-score with Albumin (Bos taurus) was determined as 1.03; in assay [2], 0.144; in assay [3], 0.139; in assay [4], 0.625; in [5], 1.93; in [6], 0.686. Besides, the composite z-score was 1.29 in the assay on Sam68 (KHDRBS1), -0.74 in assay [7] and 1.2 in [8]. The composite Z-score in assay [1] was -0.0281 (inactive).

On to `O=c1cccc(-c2ccccc2)o1`, for which the composite z-score was 0.66 with Albumin (Bos taurus); -0.0933 in assay [2]; -0.0974 in [3]; 0.51 in assay [4]; -0.295 in assay [5]; -0.0258 in [6]. Moreover, the composite z-score with Sam68 (KHDRBS1) was -1.1; in [7] it was 0.223; in assay [8], -0.234. Besides, in assay [1], the composite Z-score was 2.27 (inactive).

For `C=CCC(OC(C)=O)[C@@H]1[C@@H](N(Cc2ccc(-c3ccccc3)cc2)C(=O)c2ccc(C)cc2)c2cc(OCCCO)ccc2N1C(=O)Cc1ccc(OC)cc1` (stereo not given in full), the composite z-score was -0.0547 in the assay with Albumin (Bos taurus); -0.0208 in [2]; -0.0131 in assay [3]; -0.249 in assay [4]; 0.0567 in assay [5]; 0.179 in assay [6]. In addition, the composite z-score was -0.248 in the assay with Sam68 (KHDRBS1), -0.0845 in assay [7] and 0.733 in [8]. The composite Z-score in [1] is 0.39 (inactive).

On to `CC(C)N1C(=O)c2ccccc2[C@](C)(C(=O)NC2CC2)[C@@H]1c1ccc(CO)cc1`, for which the composite z-score with Albumin (Bos taurus) is 0.375; in [2] it was -0.0557; in [3] it was -0.171; in assay [4], 0.665; in assay [5] it was 1.41; in assay [6] it was -0.141. The figures for the composite z-score (in the assay with Sam68 (KHDRBS1); in [7]; in assay [8]) were 0.424, 0.172 and 0.699, respectively. Besides, the composite Z-score in [1] was -0.116 (inactive).

Turning to `COc1ccc(C#Cc2ccc3c(c2)[C@]2(C(=O)N3)[C@H](C(=O)N3CCN(c4ncccn4)CC3)[C@H]3C(=O)O[C@H](c4ccccc4)[C@H](c4ccccc4)N3[C@@H]2c2ccc(O)cc2)cc1`, the composite z-score in the assay with Albumin (Bos taurus) was 0.413; in assay [2] it was -0.184; in assay [3], 0.0086; in assay [4] it was 0.327; in [5], 1.19; in [6] it was 0.76. Moreover, the composite z-score in the assay on Sam68 (KHDRBS1) was 1.3; in assay [7], 0.7; in assay [8], 1.05. Also, in [1], the composite Z-score was 0.345 (inactive).

In the case of `C[N+](C)(C)CCCC[C@@H]1NC(=O)[C@@H]2C[C@H](C(=O)NCCCCCCNC(=O)CS)[C@H](c3cccc(OCCO)c3)N2C1=O`, the composite z-score is -0.658 in the assay with Albumin (Bos taurus); -0.0984 in assay [2]; -0.174 in assay [3]; 0.332 in assay [4]; 1.04 in assay [5]; 0.264 in assay [6]. Also, the composite z-score in the assay with Sam68 (KHDRBS1) was 0.129; in assay [7], 0.393; in assay [8], -0.258. In assay [1], the composite Z-score was 0.802 (inactive).

Consider `C=CC[C@]1(C(=O)NCCN2CCOCC2)N=C(c2ccc(OCCCO)cc2)O[C@H]1c1ccccc1N=[N+]=[N-]`, for which the composite z-score in the assay with Albumin (Bos taurus) was 0.927; in assay [2] it was 0.0303; in assay [3] it was -0.0359; in [4] it was 0.691; in assay [5] it was 1.55; in assay [6], 0.811. For the same molecule, the composite z-score in the assay on Sam68 (KHDRBS1) was found to be 1.24; in assay [7], 0.663; in [8] it was 0.563. Besides, in [1], the composite Z-score was 0.581 (inactive).

`CCOC(=O)N1C(c2ccc(OCCCO)cc2)=NC(C(=O)OC)N1C(=O)OCC` (stereo not given): the composite z-score in the assay with Albumin (Bos taurus) is 0.878; in [2] it was 0.183; in [3] it was -0.0326; in assay [4], 0.733; in [5] it was 1.73; in assay [6], 0.626. The composite z-score in the assay on Sam68 (KHDRBS1) is 1.18; in assay [7], -0.105; in assay [8] it was 1.09. The composite Z-score in [1] was -0.363 (inactive).

As to `CCN(CC)c1ccc(N2CC=CC34O[C@@H]5C=CCOC(=O)[C@@H]5[C@H]3C(=O)N(CCCCCO)[C@@H]4C2=O)cc1` (stereo not given in full), the composite z-score in the assay with Albumin (Bos taurus) is 0.347; in [2] it was -0.193; in assay [3], -0.146; in assay [4], 0.861; in [5], 1.17; in assay [6] it was 1.04. For the same molecule, the composite z-score was -0.0514 in the assay with Sam68 (KHDRBS1), -1 in [7] and -1.47 in assay [8]. Further, in [1], the composite Z-score was 1.21 (inactive).

In the case of `Cc1ccc(S(=O)(=O)N2CC(C(=O)O)=CCC2c2ccccc2)cc1` (stereo not given), the composite z-score is 0.465 in the assay with Albumin (Bos taurus); -0.287 in [2]; -0.106 in assay [3]; 0.881 in [4]; 1.21 in [5]; 0.671 in [6]. Moreover, the composite z-score in the assay on Sam68 (KHDRBS1) was 0.503; in [7], -1.74; in assay [8], 0.0782. The composite Z-score in assay [1] is 0.0578 (inactive).

Take `C=CCOC(=O)[C@@H]1[C@H]2C(=O)O[C@H](c3ccccc3)[C@H](c3ccccc3)N2[C@H](c2ccc(OCCOC(=O)[C@H]3C[C@H]4C(=O)N[C@@H](Cc5ccccc5)C(=O)N4[C@H]3c3ccc(O)cc3)cc2)[C@@]12C(=O)Nc1ccc(I)cc12`: the composite z-score in the assay with Albumin (Bos taurus) was -0.893; in assay [2] it was 0.0092; in assay [3], 0.27; in [4] it was 0.554; in assay [5], 0.931; in assay [6], 1.17. For the same molecule, the composite z-score in the assay with Sam68 (KHDRBS1) amounted to 1.29; in [7], 1.12; in [8] it was 1.16. Also, in assay [1], the composite Z-score was 1.43 (inactive).
